Only some compounds are listed: those with a hit (about 21% of all), similar ones and a draw of the others.
Shiga inhibitor: blocks Shiga toxin action in Vero cells. inhibition, % at 38.7 µM. Vero cells, Shiga toxin protein synthesis inhibition reporter. 290,000 compounds, 9.2% hits; in the data active = inhibition mostly above about 28%, no sharp cut-off; inactive = mostly below about 43%; also: 0% is about no effect
Pf growth 96h: P. falciparum growth inhibition at 96 hours. P. falciparum luciferase reporter growth, 96 h. Potency, µM (doses to about 28.7 µM), for the others: at the top dose activity change, negative = inhibition, usual class: inhibitors. 320,000 compounds, 6.9% hits. AID 504834; also: potency is read from the fitted curve at half-maximal effect; % is scaled to controls: 0 for no effect and ±100 for the full control effect
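Parasite growth measured via integrated firefly luciferase reporter in P. falciparum. Infected erythrocytes at 2% hematocrit, 0.05% parasitemia final were treated 96 hours at 37 C under 5% CO2, and luminescence was read.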
HCMV antiviral: human cytomegalovirus inhibition | HFF cells, HCMV-luciferase reporter, 72 h; stronger effect = lower value | activity change, negative = inhibition, % at 57.5 µM | 410,000 compounds, 4.5% hits | AID 1259415; in the data active = activity change below about -60%; inconclusive = no clear call, values can overlap the other calls; inactive = above about -39%; also: % is scaled to controls: 0 for no effect and ±100 for the full control effect
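Human foreskin fibroblasts infected with luciferase-reporter HCMV at MOI 1 PFU/cell, compounds at two doses. Luciferase measured 72 h post infection; normalized to buffer-only basal and Salinomycin (10uM) controls.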
CHX counter: counter-screen hit for Shiga toxin inhibitors, cycloheximide. cell reporter, cycloheximide protein synthesis inhibition counterscreen. max response, %. 300,000 compounds, 12% hits. AID 2314; in the data active = max response mostly above about 13%, no sharp cut-off; inactive = mostly below about 14%; also: read at 38.3 µM for the half of the compounds with a filed dose; 0% is about no effect
Pf growth 48h: inhibits P. falciparum growth in the first generation, 48 h; P. falciparum luciferase growth in erythrocytes, 48 h; Potency, µM (titrated, usually from 28.7 µM), for inactives: top-dose activity change, negative = inhibition, usual class: inhibitors; 310,000 compounds, 5.9% hits; also: potency is read from the fitted curve at half-maximal effect; % is scaled to controls: 0 for no effect and ±100 for the full control effect
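Here the parasites carry a stable luciferase gene and grow inside erythrocytes in Albumax-based RPMI medium with compound for one erythrocytic cycle. Activity is scored as loss of luminescent signal.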
HCV inh: inhibitors of hepatitis C virus infection. Huh7.5.1 HCVcc-Cre infection, luciferase reporter, 44 h. 340,000 compounds, 3.4% hits. AID 651820. Potency, µM (doses to about 41.8 µM), without a hit: at the top dose activity change, negative = inhibition, usual class: inhibitors; also: potency is read from the fitted curve at half-maximal effect; % is scaled to controls: 0 for no effect and ±100 for the full control effect
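1,000 cells/well; 4 h culture; + compound; + HCVcc-Cre (~0.5 moi); 44 h; luciferase substrate, RT 15 min; read 15 sec.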
* hit, by the source's call. Unless noted, calls follow the shape of the dose curve; as a rule, active = well fitted inhibition curve with a large enough effect; inconclusive = small, poorly fitted or top-dose-only effect, or another doubt; inactive = no such curve, though single readings can be large or run the other way.

`Brc1ccc(COc2cccc3cccnc23)cc1` gave HCMV antiviral -15 and HCV inh -12%.
`OC(COc1ccc(OCc2ccccc2)cc1)CN1CCOCC1` (stereo unspecified) gave Shiga inhibitor 36, HCMV antiviral 25, CHX counter 20*, Pf growth 48h 18% and HCV inh 9%.
For CCN(Cc1ccncc1)C(=O)c1ccc2c(c1)S(=O)(=O)c1ccccc1C2=O the results were Shiga inhibitor 9, Pf growth 96h -15%, HCMV antiviral 9, CHX counter 6, Pf growth 48h -13% and HCV inh 1%.
`Cc1ccc(-n2c(C)cc(C=C(C#N)C#N)c2C)cc1` gave Shiga inhibitor 33, Pf growth 96h inconclusive, HCMV antiviral -32, CHX counter 15, Pf growth 48h inconclusive and HCV inh 4%.
For NCCCNC(=O)c1ccc(/C=N/O)nc1 the results were Shiga inhibitor -14, Pf growth 96h 1%, HCMV antiviral -16, CHX counter -5, Pf growth 48h 31% and HCV inh -1%.
`N#Cc1ccc2c(c1)C[C@]1(CCCCN3C(=O)c4ccccc4C3=O)OC3=C(C(=O)OC4(CCCCC4)C3)C2O1` gave Shiga inhibitor inactive, Pf growth 96h inconclusive, CHX counter -1 and Pf growth 48h inconclusive.
`CS(=O)(=O)Nc1cccc(C2=NN(S(C)(=O)=O)C(c3ccc4c(c3)OCO4)C2)c1` (stereo unspecified) gave Shiga inhibitor 50*, Pf growth 96h 2.3µM*, HCMV antiviral 80, CHX counter 25*, Pf growth 48h 37% and HCV inh -12%.
Screening O=C(O)c1cccc2c1-c1ccc(Cl)cc1C2 returned HCMV antiviral -24 and HCV inh 2%.
Screening CSc1ccc(/C=N/Nc2nc(C)cc(=O)[nH]2)cc1 returned Shiga inhibitor 29, Pf growth 96h 10%, HCMV antiviral 16, CHX counter 11, Pf growth 48h 40% and HCV inh 6%.
`CCNc1ccccc1CP(=O)(c1ccccc1)c1ccccc1O` (stereo unspecified) gave Shiga inhibitor 1, Pf growth 96h 12µM*, HCMV antiviral -18, CHX counter -4, Pf growth 48h 13µM* and HCV inh -1%.
`CN1CCC(N(C)C(=O)c2cc(-c3ccccc3Cl)nc3ccccc23)CC1` gave Pf growth 96h inconclusive, HCMV antiviral -6, Pf growth 48h -45% and HCV inh -4%.
Screening Cc1ccc(NS(=O)(=O)c2cccc3nsnc23)cc1C returned Shiga inhibitor -12, Pf growth 96h 4.1µM*, HCMV antiviral -38, CHX counter -1, Pf growth 48h 0% and HCV inh 11%.
CCCCNc1nc(NCc2ccccc2)nc2ccccc12 was read as HCMV antiviral -32.
C=C(C)Cn1c(CCn2c3ccccc3c3ccccc32)n[nH]c1=S was read as Shiga inhibitor -17, Pf growth 96h 7.4µM*, HCMV antiviral -12, CHX counter 7, Pf growth 48h 11% and HCV inh 2%.
Screening COc1cccc(-c2cc(C(=O)Nc3cccnc3)no2)c1 returned Shiga inhibitor 80*, HCMV antiviral 19, CHX counter 31*, Pf growth 48h 187% and HCV inh inconclusive.
Screening COc1cc(CC(NC(C)=O)C(=O)NC2CCN(c3nc(OC)nc(OC)n3)CC2)cc(OC)c1 (stereo unspecified) returned Shiga inhibitor -3, Pf growth 96h 5.2µM*, HCMV antiviral -29, CHX counter -3, Pf growth 48h 13µM* and HCV inh 11%.
Screening CC(C)Oc1ccc(S(=O)(=O)N2CCOCC2)cc1NC(=O)CCCSc1ccccc1 returned Pf growth 96h inconclusive, HCMV antiviral -25, Pf growth 48h inconclusive and HCV inh 11µM*.
For COc1ccc(OC)c(N/C(=N/c2nc(C)cc(C)n2)NC(C)=O)c1 the results were Shiga inhibitor -3, Pf growth 96h 11%, HCMV antiviral 31, CHX counter -2, Pf growth 48h 11% and HCV inh 11%.

Compound activity as filed in PubChem.
